Source: PubChem BioAssay (National Center for Advancing Translational Sciences (NCATS))
Shown is part of a subset that was picked to be rich in hits.
Rango complex inh: qHTS Assay for Inhibitors of Rango (Ran-regulated importin-beta cargo) - Importin beta complex formation. Importin subunit beta-1 (Homo sapiens), Q14974. Rango CFP/YFP FRET sensor + importin beta, 45 min. Potency, µM (doses to about 92.2 µM). 340,000 compounds, 0.031% hits. AID 540263, 2011; note: nearly all actives have a fitted effect of over 15% in size
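FRET biosensor Rango (snurportin 1 IBB between N-terminal EYFP and C-terminal Cerulean), 50 nM in PBS/1 mM DTT/0.02% Tween-20/0.1% BSA, preincubated 5 min RT with compound; 0.125 microM importin beta added, 45 min RT, CFP/YFP FRET ratio read.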
CBFb RUNX1 block: qHTS Assay for Compounds Blocking the Interaction Between CBF-beta and RUNX1 for the Treatment of Acute Myeloid Leukemia | AlphaScreen CBFb-His/RUNX1-biotin binding, biochemical | Potency, µM (series often up to 59.8 µM), hits mostly inhibitors | 230,000 tested, under 10 active | AID 1477, 2009; active = well fitted curve in the direction sought with a large enough effect; inconclusive = small, poorly fitted or top-dose-only effect, or effect the other way, or another doubt; inactive = no such curve, though single readings can be large or run the other way
Target sequence (Q01196 whole entry, looked up): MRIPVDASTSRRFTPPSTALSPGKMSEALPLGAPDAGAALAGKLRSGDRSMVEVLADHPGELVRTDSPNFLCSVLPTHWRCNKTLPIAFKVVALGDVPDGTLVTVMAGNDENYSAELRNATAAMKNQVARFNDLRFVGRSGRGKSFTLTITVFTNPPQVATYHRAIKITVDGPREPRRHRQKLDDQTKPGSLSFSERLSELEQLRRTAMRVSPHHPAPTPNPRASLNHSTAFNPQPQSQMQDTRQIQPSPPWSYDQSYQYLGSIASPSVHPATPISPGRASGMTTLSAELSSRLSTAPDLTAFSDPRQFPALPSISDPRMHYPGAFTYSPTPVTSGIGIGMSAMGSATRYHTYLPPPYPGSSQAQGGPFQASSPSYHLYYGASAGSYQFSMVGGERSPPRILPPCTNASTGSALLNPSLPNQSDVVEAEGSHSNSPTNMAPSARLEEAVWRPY
Target sequence (Q13951 whole entry, looked up): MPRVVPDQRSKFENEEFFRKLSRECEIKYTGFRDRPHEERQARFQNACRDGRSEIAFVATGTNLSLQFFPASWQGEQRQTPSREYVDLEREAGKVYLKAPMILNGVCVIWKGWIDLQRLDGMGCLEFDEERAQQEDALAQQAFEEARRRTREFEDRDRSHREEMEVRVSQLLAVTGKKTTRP
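Compounds were screened at multiple concentrations against a preformed CBF-beta(His)/RUNX1(biotin) complex (30 nM of each) for 15 min at room temperature, followed by 90 min with nickel and streptavidin beads and AlphaScreen reading.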
ClpP mod: qHTS Assay for Activators of ClpP; ATP-dependent Clp protease proteolytic subunit (Bacillus subtilis (strain 168)), P80244; purified B. subtilis ClpP, FRET peptide cleavage, 20 min; Potency, µM (series often up to 57.5 µM); 340,000 compounds, 1.9% hits; AID 651965, 2013; active = well fitted falling curve with a large enough effect; inconclusive = small, poorly fitted or top-dose-only effect; inactive = no such curve, though single readings can be large or run the other way; note: the source files actives as falling curves though it sought activators and does not explain the sign; nearly all actives have a fitted effect of over 65% in size
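Purified B. subtilis ClpP, 10 microg/mL final in Tris/HCl pH8 with KCl, BSA, glycerol and Tween-20, cleaved an Abz/nitrotyrosine-quenched decapeptide. Fluorescence (ex 320, em 430) was read at 0 and 20 min at room temperature. Delta was normalized to 5.8 microM ADEP and DMSO/no-enzyme controls.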
Rango dissoc inh: qHTS Assay for Inhibitors of RanGTP induced Rango (Ran-regulated importin-beta cargo) - Importin beta complex dissociation; Potency, µM (highest dose often 46.1 µM); 340,000 compounds, 0.071% hits; Biochemical FRET Rango-importin beta, RanGTP-induced dissociation; note: nearly all actives have a fitted effect of over 45% in size
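Rango/importin beta premix (0.1/0.25 uM final), PBS + 1 mM DTT + 0.02% Tween-20 + 0.1% BSA; cpd 5 min RT; FRET pre-read; + RanGTP-RCC1 (0.6 uM Ran, 2 mM GTP, 0.2 uM RCC1); 45 min RT; FRET post-read, ex 430, em 486/530 nm.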
MBNL1 CUG block: qHTS Assay for Inhibitors of MBNL1-poly(CUG) RNA binding | Potency, µM (top dose mostly 57.5 µM), usual class: inhibitors | AID 2675, 2010 | Muscleblind-like protein 1 (Homo sapiens), Q9NR56 | 280,000 compounds, 0.036% hits | TR-FRET MBNL1-His/biotin-(CUG)12 binding, 665/545 ratio; active = well fitted inhibition curve with a large enough effect in the signal ratio, with a control signal flat, not every such curve was filed as active; inconclusive = small, poorly fitted or top-dose-only effect, or effect the other way, or a change in a side signal; inactive = no such curve, though single readings can be large or run the other way; the % refers to the signal ratio
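Compounds (final 92 nM to 58 uM) are added to His-tagged MBNL1 and biotin-(CUG)12, then terbium anti-His antibody and streptavidin-XL665 (5 nM final). After 60 min at room temperature, the 665/545 nm ratio is read.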
A number is an active result; 0 = inactive; ? = inconclusive; - = no result given; [ ] = remark or other dose. Unless noted, calls come from the whole dose curve.

SMILES	Rango complex inh	CBFb RUNX1 block	ClpP mod	Rango dissoc inh	MBNL1 CUG block
CCN(C(=O)c1cn(CC)c(=O)c2cc(OC)c(OC)cc12)c1ccccc1F	-	-	0	-	-
COc1ccc(S(=O)(=O)N2CCC[C@H]2C(=O)NC2=NCCS2)cc1	0	0	0	0	0
CCCCC(CC)COCCCN (stereo unspecified)	-	0	-	-	-
Cc1ccc(-n2nc3ccc(NC(=O)c4ccc5c(c4)OCO5)cc3n2)cc1	0	0	14µM	0	0
COc1ccccc1S(=O)(=O)N1CCn2cccc2C1C (stereo unspecified)	0	-	28µM	0	-
CC(C)(C)c1ccc(C(=O)NC(Cc2c[nH]c3ccccc23)C(=O)OCC(=O)c2ccc(Br)cc2)cc1 (stereo unspecified)	-	-	0	-	-
O=[N+]([O-])c1cc(S(=O)(=O)N2CCCC2)ccc1N/N=C1/CCCc2ccccc21	0	0	16µM	0	0
CCCCNc1oc(-c2ccc(COc3ccc(OC)cc3)o2)nc1C#N	-	-	28µM	-	-
CN(C)CCN(Cc1ccccc1)S(=O)(=O)c1ccc(-c2cc(C(F)(F)F)on2)s1	-	-	0	-	-
CCOc1ccccc1Nc1sc(C(=O)c2ccc(Cl)cc2)c(N)c1S(=O)(=O)c1ccccc1	-	-	0	-	-
Oc1ccc(Cl)cc1C1=Nc2ccccc2N=C(c2cccc(Br)c2)C1	-	-	0	-	-
Cc1cc(SCC(=O)NC2(C#N)CCCCC2)nc2c(C)cccc12	0	-	31.6µM	0	-
CCCNC(=O)c1c(N)n(-c2ccc3c(c2)OCO3)c2nc3ccccc3nc12	0	0	0	0	0
CCCCC1OC23CCCCC2C(C#N)(C#N)C1(C#N)C(=N)O3 (stereo unspecified)	?	0	0	?	?
Cc1c(NC(=O)COC(=O)c2cc3c4ccccc4n(C)c3s2)c(=O)n(-c2ccccc2)n1C	0	0	25µM	0	0
COc1cc(OC)c(Nc2ncnc3onc(-c4cccc(Cl)c4)c23)cc1Cl	-	-	0	-	-
O=C(COC(=O)c1cccc2ccccc12)Nc1ncc(C(F)(F)F)cc1Cl	0	0	35.5µM	0	0
COc1cc2c(cc1NC(=O)COC(=O)c1ccc(C(C)(C)C)cc1)oc1ccccc12	0	0	-	0	0
O=Cc1ccc(CS)cc1	-	-	0	-	-
Fc1ccccc1N1CCN(C(c2ccnc3ccccc23)c2nnnn2-c2ccc3c(c2)OCCO3)CC1 (stereo unspecified)	-	-	0	-	-
Cc1ccc2nc(SC(C)C(=O)NC3CCCc4ccccc43)[nH]c2c1 (stereo unspecified)	0	0	25.1µM	0	?
Cc1sc(NC(=O)c2ccco2)c(C(c2ccccc2)N2CCC(C)CC2)c1C (stereo unspecified)	0	0	28µM	0	0
CC(C)(C)c1ccc(Cn2cnc(-c3ccc([N+](=O)[O-])cc3)c2)cc1	?	0	10µM	0	?
COC(=O)c1ccc(-c2nc3ccccc3o2)cc1	-	0	-	-	0
N#Cc1ccc2ccn(CC(=O)NC3CCCCCC3)c2c1	0	0	?	0	0
SMILES	Rango complex inh	CBFb RUNX1 block	ClpP mod	Rango dissoc inh	MBNL1 CUG block
CCCOc1ccc(-c2nc(OC)c3ccccc3n2)cc1	0	0	31.6µM	0	0
CN(C)c1ccc(/C=C/c2ccnc3ccc(I)cc23)cc1	-	-	0	-	-
COc1ccc(C2Nc3ccccc3C(=O)N2c2ccc(C)cc2)cc1COc1ccccn1 (stereo unspecified)	0	0	31.6µM	0	0
O=C1NC(c2ccccc2Cl)Nc2ccccc21 (stereo unspecified)	0	0	25µM	0	0
CCc1cc2c(CN3CCN(CC)CC3)cc(=O)oc2cc1O	?	0	28.2µM	?	0
CCCC(C)NC(=O)CN1C(=O)c2cccc3cccc1c23 (stereo unspecified)	?	-	22µM	?	?
Cc1cc(C)nc(Sc2ccc(/C=C(\C#N)C(N)=O)o2)n1	0	0	28.2µM	0	?
CCN1CCCC1CNC(=O)c1cc2c(-c3cccc(OC)c3)nn(C)c2s1 (stereo unspecified)	0	0	32µM	0	0
COc1ccc(-c2nc(CS(=O)CC(=O)NCCCN3CC(C)CC(C)C3)c(C)o2)cc1OC (stereo unspecified)	0	0	28µM	0	0
COc1ccc(C2Nc3ccccc3C(=O)N2c2ccccc2)cc1CN1CCOCC1 (stereo unspecified)	0	0	-	0	0
O=C(Nc1ccc(OCc2cc(=O)n3c4c(sc3n2)CCCC4)cc1)c1ccc(F)cc1	-	-	0	-	-
O=C(Nc1ccccc1)c1snc2c(=O)[nH]cnc12	0	0	-	0	?
Nn1c(C2CCC2)nc2ccccc2c1=O	0	-	-	0	0
O=C(Cc1cccs1)Nc1cccc(-c2nc3cc4ccccc4cc3[nH]2)c1	0	0	28µM	0	0
Cn1c(=O)[nH]c(=O)c2c1nc(Br)n2C/C=N/NC(=O)c1ccccc1	0	0	-	0	0
Cc1cc(Cl)ccc1NC(=O)CN1CCCC1	0	-	-	0	0
O=C(NNC(=O)c1ccccc1Cl)c1cc2cc(OC(F)(F)F)ccc2[nH]1	0	0	15.8µM	0	-
Cn1c(=O)[nH]c(=O)c2c1nc(Br)n2CCC(=O)c1ccccc1	0	0	28.2µM	0	0
CCOC(=O)CNc1c(-c2ccc(Cl)cc2)nc2cnccn12	?	0	28µM	?	?
CC(NCc1ccccc1)C1COc2ccccc2O1 (stereo unspecified)	0	0	0	0	0
CCCCc1n[nH]c2c1/C(=N/O)CC(c1ccccc1)C2 (stereo unspecified)	0	0	17.8µM	0	0
CCCN(CCC)C(=O)Cn1c(=O)n(-c2cccc(C(F)(F)F)c2)c(=O)c2c(C)c(C)sc21	-	-	0	-	-
COc1ccc(C(=O)Oc2cc(-c3ccc4c(c3)OCO4)cc(=O)c3c(C)oc(C)c23)cc1	-	-	0	-	-
COc1cc2c(cc1NCc1ccccn1)oc1ccccc12	?	0	28.2µM	0	0
O=C(Cn1c(=O)oc2cc(S(=O)(=O)N3CCCC3)ccc21)Nc1ccc(F)cc1F	-	-	0	-	-
SMILES	Rango complex inh	CBFb RUNX1 block	ClpP mod	Rango dissoc inh	MBNL1 CUG block
O=C1/C(=C/c2cccs2)Sc2ccccc21	?	0	0	18µM	0
CCOC(=O)c1ccccc1NCN1C(=O)CSC1=O	0	0	28.2µM	0	0
CC(C)CCSc1nc(N)c(C#N)cc1C#N	?	0	32µM	?	?
Cc1ccc2c(c1)-c1cc(C)nn1C(c1cc(Br)ccc1O)N2 (stereo unspecified)	-	-	0	-	-
Cc1ccc(Cl)cc1NC(=O)COC(=O)CCN1C(=O)C2CC=CCC2C1=O (stereo unspecified)	0	-	25.1µM	0	-
Cc1ccc(CNC(=O)c2cn(C3CCCCC3)c(=O)c3c2c2ccccc2n3C)o1	?	0	?	?	0
Cc1ccc(Cl)cc1NC(=O)COC(=O)CN1C(=O)C2CCCCC2C1=O (stereo unspecified)	0	-	0	0	-
